Source: PubChem BioAssay (several laboratories)
CHOP inh – inhibitors of CHOP promoter induction, primary screen, cell-based, unfolded protein response, luciferase reporter; CHO-K1 CHOP-promoter luciferase, tunicamycin-induced, 15-18 h; inhibition, % at 10 µM; 3.8% of 220,000 active;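 active = compounds that reduced the stress-induced luciferase reporter signal by more than about 70% of percent inhibition, limit read from the data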
WT yeast gro inh – growth inhibition of WT strain, primary screen, mitochondrial fusion inhibitor project, WT and mutant strains, chemical genetic. mitochondrial fusion phenotypic screen. inhibition, % at 10 µM. 2.1% of 190,000 active; in the data active = inhibition above about 58%; tested in S. cerevisiae
RAM network inh – inhibitors of the yeast RAM network, primary screen, dse1pr::URA3 reporter, 5-FOA selection; 1.8% of 190,000 active; inhibition, % at 50 µM; S. cerevisiae dse1pr::URA3 reporter, 5-FOA growth OD615, 2 d; analog-sensitive cbk1-as2 kinase mutant strain;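 active = inhibition above a set limit, 3 SD over mean compound inhibition, cut at about 8.4% in these data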;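 also: inhibition rescues growth on 5-FOA so higher OD means more RAM inhibition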
L major viab – Leishmania major promastigote growth inhibition, primary screen. Leishmania major promastigotes, resazurin fluorescence viability. inhibition, % at 10 µM. 9% of 200,000 active; in the data active = inhibition above about 50%;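 also: promastigotes grown with compound for 44 hours at 28 °C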
Of the large screens only hits and unclear results are named; the others gave an inactive call. Shown are actives, neighbours in structure and some others; about 13% of the full set was active somewhere.

O=C(Nc1nc2ccsc2c(=O)s1)C1CCC1	none (no result: WT yeast gro inh, RAM network inh, L major viab)
Cc1ccc(NCC(=O)NNC2=NCCC2)c(C)c1	none
Cc1onc(-c2c(Cl)cccc2Cl)c1COC(=O)c1ccc(Cl)cc1[N+](=O)[O-]	none (no result: WT yeast gro inh, RAM network inh, L major viab)
C[C@H](N)c1nnc(SCC(N)=O)o1	none (no result: WT yeast gro inh, RAM network inh, L major viab)
CCc1cc2c(=O)c(-c3cnn(-c4ccccc4)c3)c(C)oc2cc1OCC(=O)Nc1ccc(F)c(F)c1	CHOP inh 86, L major viab 53
CCN1CCN(c2ccc(NC(=O)CCc3c(C)nc4c(-c5ccccc5)c(C)nn4c3C)cc2)CC1	L major viab 100
N/C(Cc1ccc([N+](=O)[O-])cc1)=N\OC(=O)c1ccc2ccccc2c1	WT yeast gro inh 81
CN(C)c1ccc(NC(=O)C2CCCN(S(=O)(=O)c3ccccc3)C2)cc1 (stereo not given)	none
Cc1noc(C)c1-c1nc(CS(=O)(=O)c2ccc(F)cc2)no1	none (no result: WT yeast gro inh, RAM network inh, L major viab)
Cc1ccc(C)c(N(C(=O)CCC(=O)Nc2cc(C)on2)C(C(=O)NC2CCCC2)c2ccco2)c1 (stereo not given)	L major viab 89.7
CC(C)(C)NCC(O)COc1c(F)cc(Br)cc1F (stereo not given)	none
CCOC(=O)C1(CCCc2ccccc2)CCN(Cc2cnc(C)s2)CC1	L major viab 77
CCOC(=O)c1cnc(SC)nc1Sc1ccccc1Cl	WT yeast gro inh 67
COc1ccccc1NC(=O)c1ccc([N+](=O)[O-])cc1[N+](=O)[O-]	L major viab 85
Cc1ccc(-c2nnn(CC(=O)N(c3ccc(F)cc3)C(C(=O)NC(C)(C)C)c3ccco3)n2)o1 (stereo not given)	none
Cc1ccc(Cn2nc(-c3ccccc3)nc2-c2ccccc2)cc1	CHOP inh 75
Cc1ccc(CN2CCN(Cc3cccc(-n4cccn4)c3)CC2CCO)cc1 (stereo not given)	L major viab 79.8
CCC(CC)=N/N=C/c1c(O)n(CC)c2cc(C3=NNC(=O)CC3)ccc12	none
O=C(NCc1ccccc1Cl)C1CCN(c2cnccn2)CC1	none
O=S(=O)(c1ccccc1)N(CC(O)Cn1c2ccccc2c2ccccc21)c1ccccc1 (stereo not given)	L major viab 100.4
Cc1sc2ncnc(NCCCN3CCCC3=O)c2c1C	none
OCCNCC(O)Cn1c2ccccc2c2ccccc21 (stereo not given)	none
N#Cc1ccccc1Oc1ccccc1C=O	L major viab 57
COc1ccc(C(C(O)C(=O)c2c[nH]c3ccccc23)N2CCN(c3ccc(OC)cc3)CC2)cc1 (stereo not given)	L major viab 52
COC(=O)c1ccc(COC(=O)c2ccc(N(C)C)cc2)cc1	CHOP inh 79.8
Cc1nn(-c2ccccc2)c(C)c1/C=C/C(=O)OCC(=O)Nc1ncc(Cl)cc1Cl	L major viab 77.8
CCN1CCCC(CO)(Cc2ccccc2)C1 (stereo not given)	none
CCOc1ccc(C(C)NC(=S)NCc2ccc(Cl)cc2)cc1 (stereo not given)	none
COc1cccc(-c2nnc(NC(=O)c3ccc(S(=O)(=O)N4CC(C)OC(C)C4)cc3)o2)c1 (stereo not given)	L major viab 99.3
CCOC(=O)c1oc2ccccc2c1CSc1nnnn1-c1ccc(OC)cc1	none
Cc1ccc(NC(=O)Cn2nc(C)c([N+](=O)[O-])c2C)cc1C	none
COC(=O)CC1C(=O)NCCN1C(=O)CSc1nc2ccc([N+](=O)[O-])cc2s1 (stereo not given)	none
NS(=O)(=O)c1ccc(O)c(NC(=O)c2ccc([N+](=O)[O-])o2)c1	none (no result: WT yeast gro inh, RAM network inh, L major viab)
O=C(Cn1c(C(=O)N2CCN(C3CCCC3)CC2)cc2sccc21)c1ccccc1	L major viab 93
O=C(Nc1cccc(C(F)(F)F)c1)c1cccnc1NCCc1ccccc1	CHOP inh 75.0, WT yeast gro inh 86.9
CC(=O)Nc1ccc(OCCOc2ccc(/C=C3/C(=N)N4C=CSC4=NC3=O)cc2)cc1	none
Cc1ccc(C(=O)/C=C/Nc2cccc([N+](=O)[O-])c2)o1	none
CN(C(=O)COc1ccc(S(=O)(=O)N2CCOCC2)cc1[N+](=O)[O-])C1CCS(=O)(=O)C1 (stereo not given)	none (no result: WT yeast gro inh, RAM network inh, L major viab)
COc1ccc([N+](=O)[O-])cc1N(CC1CO1)S(=O)(=O)c1ccc(C)cc1 (stereo not given)	none
COc1ccc(NC(=O)c2cc(-c3ccccc3)oc2C)cc1	L major viab 55.8
Clc1cccc(-c2cc3nc4c(c(NCc5ccco5)n3n2)CCCC4)c1	L major viab 52.6
Cc1ccc(C(=O)Nc2ccc3c4c(cccc24)CC3)cc1[N+](=O)[O-]	L major viab 60
CCN(CC)C(=O)CSc1nnc(-c2ccccc2)c(-c2ccccc2)n1	none
O=C(c1ccc(Cl)c(Cl)c1)N(Cc1ccco1)c1ccc(O)cc1	CHOP inh 87, L major viab 70
COC(=O)CSC1=NS(=O)(=O)c2ccccc21	none
CC(OC(=O)c1ccc([N+](=O)[O-])s1)C(=O)Nc1ncc(Cl)cc1Cl (stereo not given)	L major viab 100
N#Cc1ccc(-c2ccccc2)nc1Sc1ccc(F)cc1	none
CCOC(=O)C1=C(C)N(CCCC(=O)O)C(=O)NC1c1ccccc1OS(=O)(=O)c1ccc(C)cc1 (stereo not given)	RAM network inh 8.4
O=C(CN1CCCN(S(=O)(=O)c2ccc(Br)s2)CC1)Nc1ccc(Cl)cc1	CHOP inh 72
CNC(=O)c1cc(NC(=O)CCn2nc(-c3ccccc3)c3ccccc3c2=O)ccc1OC	none (no result: WT yeast gro inh, RAM network inh, L major viab)
Cc1cc(C(=O)CN2C(=O)NC3(CCCc4ccccc43)C2=O)c(C)n1Cc1ccccc1 (stereo not given)	L major viab 53
Cc1cc(NC(=O)CCC(=O)N(Cc2cccs2)C(C(=O)NC2CCCC2)c2cccnc2)no1 (stereo not given)	none
Cc1ccc(S(=O)(=O)CC(CN2CCCCC2)N2CCCCC2)cc1 (stereo not given)	L major viab 97
O=C(Cn1cncc1-c1ccc([N+](=O)[O-])cc1)Nc1ccccc1F	L major viab 52
O=c1[nH]cc(N(CCO)CCO)c(=O)[nH]1	none (no result: WT yeast gro inh, RAM network inh, L major viab)
CC(SC1=NCCS1)C(=O)Nc1nnc(-c2ccc(Br)cc2)s1 (stereo not given)	CHOP inh 85.5
CC[C@H](C)[C@H](NC(=O)c1ccccc1)C(=O)Nc1ccc(S(=O)(=O)Nc2cc(C)nc(C)n2)cc1	none (no result: WT yeast gro inh, RAM network inh, L major viab)
C(=N\Nc1nc(-c2ccccn2)nc2ccccc12)/c1ccccc1	CHOP inh 88 (no result: WT yeast gro inh, RAM network inh, L major viab)
CC1=Nc2ccccc2N=C(NC(=O)CN2CCN(c3ccc(F)cc3)CC2)C1c1ccccc1 (stereo not given)	none (no result: WT yeast gro inh, RAM network inh, L major viab)
O=C(N/N=C/c1cc([N+](=O)[O-])ccc1O)C1CC1	none (no result: WT yeast gro inh, RAM network inh, L major viab)
C/C(=N\Nc1nc(-c2ccccc2)cs1)c1cccs1	L major viab 79
CCCC(C(=O)NC1CCCC1)N(C(=O)Cn1nnc(-c2ccc(C)o2)n1)c1ccccc1OC (stereo not given)	L major viab 77
CC(C)NC(=O)C1(c2ccccc2)CC1(Cl)Cl (stereo not given)	none
O=C1c2ccccc2NC(c2ccc(Cl)cc2Cl)N1O (stereo not given)	L major viab 70
